In PubChem BioAssay one finds composite z-score, z-score and composite Z-score data, which are given here for six compounds.

The test system of assay [1] is Human papillomavirus type 1a protein E7 (residues 44-93). Briefly: small molecules binding HPV E7 44-93 – biochemical, small-molecule microarray, residues 44-93, 635 nm fluorescence, primary screen (AID 1108).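 Note: E7 fragment applied at 1 µg/mL in TBST for 1 h at 4 C; score combines spot fluorescence with its signal to noise ratio.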 The following applies: fluorescence 635 nm, higher = more signal.
Assay [2] in a line: hepatitis C replication reporter changes, two-sided – Huh7 cells, luciferase reporter, HCV replication inhibitor project, primary screen (AID 1109).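 Note: huh7 hepatoma cells harbouring a luciferase neomycin HCV replicon reporter; luciferase luminescence as measure of HCV replicon replication; test concentration not given here.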 The note with it: Huh7 HCV replicon luciferase reporter, 48 h; higher = more signal. For orientation: A reporter such as luciferase makes a cellular process visible.
Assay [3] addresses Left-right determination factor 2 (Homo sapiens) (UniProt O00292). Nature of the assay: small molecules binding LEFTY2 protein – biochemical, small-molecule microarray, 635 nm fluorescence scan, primary screen (AID 1110). The note with it: higher = more signal.
For assay [4], the target named is Calmodulin-1 (Homo sapiens) (UniProt P0DP23). Nature of the assay: small molecules binding calmodulin-1 with EGTA – biochemical, small-molecule microarray, Cy5-labelled CALM1, profiling panel (AID 1111).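 Note: labelled calmodulin applied in Tris saline Tween buffer holding calcium plus EGTA and DTT.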 The note with it: Cy5-CALM1 binding fluorescence, higher = more signal.
Assay [5] shares this target. Nature of the assay: small molecules binding Ca-loaded calmodulin-1 – biochemical, small-molecule microarray, Cy5-labelled CALM1, plus calcium, artefact control for SMM control-protein annotation, profiling panel (AID 1112).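 Note: score merges spot fluorescence with signal to noise from triplicate slides.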 The note with it: Cy5-CALM1 binding fluorescence, higher = more signal.
A short description of assay [6]: probe aWnt5a binding to arrayed compounds – biochemical, biotinylated probe, 635/667 nm fluorescence, primary screen (AID 1113).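 Note: score merges 667 nm fluorescence intensity with signal-to-noise per printed feature.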 The note with it: small-molecule microarray, higher = more signal.
The nature of assay [7]: probe aShh binding to arrayed compounds – biochemical, biotinylated probe, 635/667 nm fluorescence, primary screen (AID 1114).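 Note: probe is biotin-labelled aShh protein from a stem cell growth factor screen; measures binding of labelled protein to compounds printed on the slide; score merges feature fluorescence at 667 nm with signal-to-noise.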 The note with it: small-molecule microarray, higher = more signal.
Assay [8] in a line: probe aNog binding to arrayed compounds – biochemical, biotinylated probe, 635/667 nm fluorescence, primary screen (AID 1115).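 Note: probe is biotinylated aNog protein used at 0.15 µg/mL for 1 h at 4 C; z-score combines 667 nm fluorescence of each spot with its signal to noise.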 The following applies: small-molecule microarray, higher = more signal.
For assay [9], the target named is Torsin-1A-interacting protein 1 (Homo sapiens) (UniProt Q5JTV8). Nature of the assay: compound microarray binding of lysate hLAP1 – cell lysate, small-molecule microarray, COS7 lysate, 635/667 nm fluorescence, primary screen (AID 1116). The following applies: 635 nm fluorescence, higher = more signal.
Assay [10] addresses Alpha-bungarotoxin (Bungarus multicinctus) (UniProt P60615). Nature of the assay: compounds binding labelled alpha-BTX control protein – biochemical, small-molecule microarray, Alexa647 label, 635/667 nm fluorescence, artefact control for SMM control protein annotation, profiling panel (AID 1117). The note with it: alpha-BTX-A647 binding fluorescence, higher = more signal.
Assay [11] deals with Albumin (Bos taurus) (UniProt P02769). Nature of the assay: compounds binding labelled BSA control protein – biochemical, small-molecule microarray, Alexa647 label, 635/667 nm fluorescence, artefact control for SMM control protein annotation, profiling panel (AID 1118).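 Note: score merges 667 nm emission intensity and signal-to-noise per printed compound spot.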 The following applies: BSA-A647 binding, fluorescence 635 nm, higher = more signal.
A short description of assay [12]: probe aXIP binding to arrayed compounds – biochemical, NeuroSMM set, 635/667 nm fluorescence, primary screen (AID 1119).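 Note: probe is the protein aXip251-270 applied at 1 µg/mL to compound-printed slides; binding of probe to printed compounds measured as 667 nm fluorescence plus signal to noise.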 The note with it: small-molecule microarray, higher = more signal, called active from +8 up or from −8 down.
Assay [13] can be described thus: probe aNOTCH3 binding on compound microarray – biochemical, small-molecule microarray, 635/667 nm fluorescence, primary screen (AID 1120).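 Note: probe is a biotin-tagged antibody raised against NOTCH3 rather than NOTCH3 protein; score merges spot fluorescence near 667 nm with spot signal to noise.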 The note with it: higher = more signal.
Assay [14] is described as follows: probe aNOTCH2 binding on compound microarray – biochemical, small-molecule microarray, 635/667 nm fluorescence, primary screen (AID 1121).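 Note: score merges feature fluorescence read at 667 nm with its signal to noise.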 The note with it: higher = more signal.
Assay [15] concerns the target Carbonic anhydrase 2 (Homo sapiens) (UniProt P00918). Nature of the assay: compounds binding carbonic anhydrase 2 – biochemical, small-molecule microarray, Alexa647-labelled CAII, profiling panel (AID 1122). The note with it: CAII-A647 binding fluorescence, higher = more signal.
The nature of assay [16]: COS7 lysate on small-molecule microarray, probe aHis, 635 nm (AID 1123).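 Note: z-score combines 667nm fluorescence intensity with signal-to-noise per printed compound spot.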 The following applies: COS7 cell lysate, fluorescence, higher = more signal.
Assay [17] in a line: probe aLAP1 signal on lysate-treated microarray – cell lysate, small-molecule microarray, COS7 lysate, primary screen (AID 1124).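 Note: lysate comes from COS7 cells expressing LAP1 and is applied at 0.3 µg/mL; score merges spot fluorescence near 667 nm with signal-to-noise over triplicate slides.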 The following applies: probe aLAP1, fluorescence, higher = more signal.
The test system of assay [18] is Sam68 (KHDRBS1). Nature of the assay: compounds binding KHDRBS1 protein – biochemical, small-molecule microarray, 635 nm fluorescence, primary screen (AID 1125).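 Note: score merges 667 nm channel intensity with signal to noise over triplicate slides.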 The note with it: higher = more signal.
Assay [19] concerns Chordin-like protein 2 (CHRDL2). Briefly: compounds binding chordin-like 2 – biochemical, small-molecule microarray, 635 nm fluorescence, primary screen (AID 1126).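 Note: printed compound slides probed with Chrdl2 protein at 4 µg/mL for 1 h at 4 C; score merges 667 nm emission intensity with signal to noise over three replicate slides.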 The note with it: fluorescence 635 nm, higher = more signal.
The target of assay [20] is Concanavalin-A (Canavalia ensiformis) (UniProt P02866). Nature of the assay: compounds binding concanavalin A lectin – biochemical, small-molecule microarray, Alexa647 label, 635 nm, artefact control for SMM control protein annotation, primary screen (AID 1127).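 Note: z combines 667 nm emission intensity with signal-to-noise across three replicate slides.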 The note with it: ConA-A647 binding fluorescence, higher = more signal.

Where “and” joins values, the source holds several entries; their conditions need not be identical. Identical values can stand only once. Calls of active or inactive are those of the source.

Chain of Concanavalin-A (Canavalia ensiformis) (P02866 whole entry, looked up): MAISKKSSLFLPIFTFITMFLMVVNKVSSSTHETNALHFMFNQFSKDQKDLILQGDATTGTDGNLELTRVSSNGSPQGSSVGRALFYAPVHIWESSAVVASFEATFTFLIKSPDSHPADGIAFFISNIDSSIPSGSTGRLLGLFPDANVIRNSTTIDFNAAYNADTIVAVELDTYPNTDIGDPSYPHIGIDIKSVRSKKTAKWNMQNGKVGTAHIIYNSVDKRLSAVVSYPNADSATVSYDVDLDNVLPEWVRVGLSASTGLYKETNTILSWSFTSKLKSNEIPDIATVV
Chain of Torsin-1A-interacting protein 1 (Homo sapiens) (Q5JTV8 whole entry, looked up): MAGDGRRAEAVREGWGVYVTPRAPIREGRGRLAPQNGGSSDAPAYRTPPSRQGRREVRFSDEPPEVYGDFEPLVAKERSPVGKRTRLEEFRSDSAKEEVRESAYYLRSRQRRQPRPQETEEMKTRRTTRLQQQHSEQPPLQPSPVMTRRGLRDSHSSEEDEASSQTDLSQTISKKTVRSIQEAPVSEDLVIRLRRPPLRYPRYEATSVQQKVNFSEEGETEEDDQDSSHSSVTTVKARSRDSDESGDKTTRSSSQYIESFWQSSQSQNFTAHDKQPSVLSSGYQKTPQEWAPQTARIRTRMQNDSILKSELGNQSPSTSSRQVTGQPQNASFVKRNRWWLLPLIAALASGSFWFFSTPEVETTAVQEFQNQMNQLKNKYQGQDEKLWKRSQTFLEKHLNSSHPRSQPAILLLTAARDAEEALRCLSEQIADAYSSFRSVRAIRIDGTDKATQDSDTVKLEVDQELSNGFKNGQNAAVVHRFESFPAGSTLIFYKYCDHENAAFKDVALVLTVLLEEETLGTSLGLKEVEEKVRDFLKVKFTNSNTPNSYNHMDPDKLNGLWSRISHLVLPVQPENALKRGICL
Chain of Albumin (Bos taurus) (P02769 whole entry, looked up): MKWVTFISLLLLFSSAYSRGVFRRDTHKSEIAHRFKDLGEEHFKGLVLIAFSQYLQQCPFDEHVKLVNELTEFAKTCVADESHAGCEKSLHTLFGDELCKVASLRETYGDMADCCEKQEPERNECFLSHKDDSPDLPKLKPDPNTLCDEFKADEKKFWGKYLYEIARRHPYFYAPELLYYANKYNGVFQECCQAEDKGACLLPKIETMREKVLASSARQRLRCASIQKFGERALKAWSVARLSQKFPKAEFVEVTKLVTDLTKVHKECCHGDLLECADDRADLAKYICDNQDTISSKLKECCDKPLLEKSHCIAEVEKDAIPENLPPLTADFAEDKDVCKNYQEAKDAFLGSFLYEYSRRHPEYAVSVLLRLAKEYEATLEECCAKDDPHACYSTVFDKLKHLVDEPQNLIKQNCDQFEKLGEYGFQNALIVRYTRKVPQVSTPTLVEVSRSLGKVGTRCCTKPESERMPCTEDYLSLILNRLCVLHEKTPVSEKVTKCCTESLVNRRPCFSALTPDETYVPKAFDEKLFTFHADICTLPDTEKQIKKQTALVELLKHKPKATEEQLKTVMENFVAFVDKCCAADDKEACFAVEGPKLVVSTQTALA
Chain of Alpha-bungarotoxin (Bungarus multicinctus) (P60615 whole entry, looked up): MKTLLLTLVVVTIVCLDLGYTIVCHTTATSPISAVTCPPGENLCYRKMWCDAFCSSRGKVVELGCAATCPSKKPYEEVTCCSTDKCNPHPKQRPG
Chain of Left-right determination factor 2 (Homo sapiens) (O00292 whole entry, looked up): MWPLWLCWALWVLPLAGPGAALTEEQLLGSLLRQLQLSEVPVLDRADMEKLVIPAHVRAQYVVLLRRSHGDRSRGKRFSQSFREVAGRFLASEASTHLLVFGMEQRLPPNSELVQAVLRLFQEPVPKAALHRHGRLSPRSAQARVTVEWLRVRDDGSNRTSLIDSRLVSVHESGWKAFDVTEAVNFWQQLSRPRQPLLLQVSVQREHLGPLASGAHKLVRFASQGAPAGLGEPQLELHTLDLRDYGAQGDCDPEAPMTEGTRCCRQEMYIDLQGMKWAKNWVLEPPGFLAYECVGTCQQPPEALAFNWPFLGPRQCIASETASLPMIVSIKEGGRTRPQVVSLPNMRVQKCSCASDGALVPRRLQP

With `C#CCCCON=C1C[C@@H](O)[C@@H](O)[C@@H]2[C@@H]3C(=O)N(C4CCCCC4)C(=O)[C@@H]3CC[C@H]12`, the composite z-score in assay [1] is 0.774; in assay [3], 0.16; in assay [4], 0.974; in assay [5], 0.244; in assay [6], 0.454; in assay [7], -0.0177. Moreover, the composite z-score in assay [8] is -0.134; in [9], 0.104; in assay [10], 2.51; in [11], 0.691; in [13], -0.0006; in [14] it was -0.11. The composite z-score was 0.508 in assay [15]; 0.186 in [16]; 0.806 in [17]; 0.866 in assay [18]; -0.133 in [19]; 1.15 in [20]. The compound further gave a z-score in [2] of -0.147. In addition, the composite Z-score in assay [12] was -0.393 (inactive).
As to `CO[C@H]1COC(=O)CC=C[C@@H](C)COC(=O)[C@@H](OCc2ccccc2)C=C[C@@H]1C`, the composite z-score in [1] was -0.418; in [3] it was 1.32; in [4] it was -0.779; in assay [5] it was -2.05; in [6] it was -0.34; in assay [7], 0.149. Also, the composite z-score in assay [8] is -0.378; in assay [9], 0.417; in assay [10], 0.205; in [11] it was -0.853; in assay [13], -0.307; in assay [14] it was -0.179. In addition, the composite z-score was -0.297 in assay [15]; -0.173 in assay [16]; 0.106 in assay [17]; -0.239 in assay [18]; 1.23 in [19]; -1.64 in assay [20]. Moreover, the z-score in assay [2] was -0.0629. For the same compound, the composite Z-score in [12] was 0.528 (inactive).
In the case of `CCOC(=O)c1ccc(NC(=O)O[C@H]2[C@H](OC(=O)Nc3ccccc3)[C@@H](OC(=O)Nc3ccccc3)[C@@H](OC)O[C@@H]2CO)cc1`, the composite z-score in assay [1] is 0.249 and 1.18; in assay [3], 0.772 and 0.53; in assay [4], 2.04 and 1.81; in [5], 0.114 and -0.0271; in assay [6], 0.0618 and 0.199; in assay [7] it was 0.613 and 0.204. Moreover, the composite z-score is 1.32 and 0.386 in assay [8]; 1.2 and 1.5 in assay [9]; 2.04 and 1.85 in assay [10]; 0.905 and 0.893 in [11]; 0.228 and 0.318 in [13]; 0.0149 and -0.0131 in assay [14]. In addition, the composite z-score is 0.527 and 0.688 in assay [15]; 2.63 and 1.91 in [16]; 0.336 and 0.278 in assay [17]; 1.31 in assay [18]; -0.193 and -0.279 in assay [19]; 1.23 and 1.17 in assay [20]. Besides, the z-score in assay [2] is -3.3 and -1.82. Also, the composite Z-score in [12] was 1.09 (inactive) and 0.682 (inactive).
Consider `CO[C@@H]1COC(=O)CC=C[C@H](C)COC(=O)[C@H](C)NC(=O)CC=C[C@H]1C`, for which the composite z-score in assay [1] was -0.103; in assay [3], 0.663; in [4] it was -0.76; in [5], -0.754; in assay [6], -0.13; in assay [7] it was 0.178. In addition, the composite z-score was -0.118 in [8]; 0.542 in [9]; -0.711 in [10]; -1.02 in [11]; -0.1 in assay [13]; -0.164 in [14]. Also, the composite z-score in assay [15] was -0.427; in assay [16], -0.448; in [17], -0.235; in assay [18], 0.548; in [19], 1.06; in assay [20], 0.161. This compound came in with a z-score in assay [2] of -0.394. In assay [12], the composite Z-score was 0.332 (inactive).
Consider `COC(=O)C1=C(C)N(Cc2ccccc2)C2=C3C(=O)N(C)C(=O)[C@@H]3[C@@](O)(C(=O)OC)C(=O)N2[C@@H]1c1ccccc1`, for which the composite z-score in [1] is -0.517 and 0.0656; in assay [3] it was 0.356 and 0.796; in assay [4] it was -0.403 and -0.324; in assay [5] it was -0.668 and -0.691; in assay [6], -0.124 and -0.0735; in assay [7], -0.0035 and -0.16. Moreover, the composite z-score was -0.0705 and -0.272 in assay [8]; 0.015 and -0.101 in [9]; 0.871 and 0.167 in assay [10]; 0.0056 and 0.0685 in assay [11]; 0.134 and -0.101 in [13]; -0.151 and -0.0619 in [14]. Further, the composite z-score is 0.422 and -0.123 in assay [15]; -0.332 and -0.0088 in assay [16]; 1.36 and 0.499 in assay [17]; -0.239 and 0.267 in assay [18]; 0.37 and 0.38 in [19]; 0.17 and 0.178 in assay [20]. Besides, the z-score in [2] was -0.0888 and 1.05. Besides, in assay [12], the composite Z-score was 0.204 (inactive) and -0.12 (inactive).
Regarding `C=CC[C@@H](O)c1ccc(O)c2ccccc12`, the composite z-score is 0.837 and 1.21 in [1]; 0.723 and 0.901 in assay [3]; -1.52 and -0.403 in [4]; -1.59 and -1.41 in [5]; -0.101 and -0.0704 in assay [6]; 0.296 and -0.0553 in assay [7]. In addition, the composite z-score in assay [8] was -0.369 and -0.55; in assay [9], 0.848 and 0.0091; in assay [10], 2.05 and 1.17; in assay [11], -0.0028 and -0.264; in assay [13], 0.347 and 0.0296; in [14], -0.0523 and -0.153. Also, the composite z-score in assay [15] was 0.524 and 0.379; in assay [16] it was 1.18 and 1.3; in assay [17], 0.207 and -0.0872; in assay [18], 1.04 and 1.08; in assay [19] it was 1.38 and 1.23; in assay [20], 0.89 and 0.565. Besides, the z-score in assay [2] was -1.89 and -2.65. The composite Z-score in [12] was 1.21 (inactive) and -0.181 (inactive).
